# Reference: PubChem BioAssay (NCATS)
# Records with an inconclusive call do not appear. A call without a number means that no potency is given here. Calls of active or inactive are those of the source. The call rests on the fitted dose curve; in most records, active means well fitted curve in the direction sought with a large enough effect; inconclusive means small, poorly fitted or top-dose-only effect, or another doubt; inactive means no such curve, though single readings can be large; an effect the other way counts as inactive or inconclusive.
# Test: qHTS of pediatric cancer cell lines to identify multiple opportunities for drug repurposing: Primary screen for DAOY cells (AID 1347090); further: nearly all actives have a fitted effect of over 55% in size
# Conditions: DAOY medulloblastoma viability, CellTiter-Glo luminescence, 48 h; series mostly up to 46 µM
# Method in brief: (§1)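 Cell viability, CellTiter-Glo luminescence; 500-1,000 cells/well, 8- or 11-point titration, 48 h compound exposure at 37 degrees C, 5% CO2. Controls: DMSO neutral, bortezomib 2.3 µM final as positive.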
# Potency means the concentration at half of the fitted maximal effect.
row,Compound,Potency
1,Cc1nc(N)sc1-c1ccnc(Nc2ccc(N3CCOCC3)cc2)n1,18.7 µM (active)
2,O=C1c2ccccc2-[n+]2ccc3c([nH]c4ccccc43)c21,2.96 µM (active)
3,C[C@H]1[C@H](NC(=O)C(=NOC(C)(C)C(=O)O)c2csc(N)n2)C(=O)N1S(=O)(=O)O,inactive
4,OC[C@@H](O)[C@H](O)[C@H](O)[C@@H](O)CO,inactive
5,C[N+](C)(C)CCCCCC[N+](C)(C)C,inactive
6,C[N+]1(C)[C@@H]2CC(OC(=O)[C@H](CO)c3ccccc3)C[C@H]1[C@H]1O[C@@H]12 (some centres not stated),inactive
7,CCOC(=O)O[C@]1(C(=O)OCCl)CC[C@@H]2[C@H]3CCC4=CC(=O)C=C[C@]4(C)[C@@H]3[C@@H](O)C[C@@]21C,inactive
8,O=C(O)Cc1cccc2ccccc12,inactive
9,Cc1ccc(C(=O)Nc2cccc(C(F)(F)F)c2)cc1Nc1nc(-c2cccnc2)nc2c1cnn2C,14.8 µM (active)
10,COc1cccc2c1CCCC2CCCN1CCN(C2CCCCC2)CC1 (configuration not stated),inactive
11,NCCS,inactive
12,COc1ccc(-c2coc3cc(O)ccc3c2=O)cc1,inactive
13,CN(C)CCC(c1ccccc1)c1ccccn1 (configuration not stated),inactive
14,COc1cc(O)c2c(c1)C(=O)c1cc(C)cc(O)c1C2=O,inactive
15,O=c1c(-c2ccc(O)cc2)coc2cc(O[C@@H]3O[C@H](CO)[C@H](O)[C@H](O)[C@H]3O)ccc12,inactive
16,C=C1C(=O)[C@@]23C(CC[C@@H]1[C@H]2O)[C@@]12CO[C@]3(O)[C@@H](O)[C@@H]1C(C)(C)CC[C@@H]2O (some centres not stated),2.35 µM (active)
17,CN[C@@H](C)C(=O)N[C@H]1CN(C(=O)CC(C)C)CC[C@H]2CC[C@@H](C(=O)NC(c3ccccc3)c3ccccc3)N2C1=O,2.35 µM (active)
18,O=c1ccn([C@@H]2O[C@H](CO)[C@H](O)[C@H]2O)c(=O)[nH]1,inactive

row,Compound,Potency
1,Cc1[nH]c(C=C2C(=O)Nc3ccc(S(=O)(=O)Cc4c(Cl)cccc4Cl)cc32)c(C)c1C(=O)N1CCC[C@H]1CN1CCCC1,inactive
2,CC(C)C[C@H](CC(=O)O)C(=O)N[C@@H](Cc1c[nH]c2ccccc12)C(=O)N[C@@H](C)c1ccccc1,inactive
3,NC[C@@H]1O[C@@H](O[C@H]2[C@@H](O)[C@H](O[C@@H]3[C@@H](O)[C@@H](N)C[C@H](N)[C@H]3O[C@H]3O[C@H](CN)[C@@H](O)[C@@H](O)[C@H]3N)O[C@H]2CO)[C@H](N)[C@@H](O)[C@@H]1O,inactive
4,O=C1C[C@@H](c2ccc(O)cc2)Oc2cc(O)cc(O)c21,inactive
5,O=C(O)c1ccccc1C(=O)Nc1ccc(-c2ccccc2)cc1,inactive
6,O=C(O)c1cc(-c2ccccc2)nc2ccccc12,inactive
7,C[C@@H](O)[C@H]1C(=O)N2C(C(=O)O)=C(S[C@@H]3CN[C@H](C(=O)N(C)C)C3)[C@H](C)[C@H]12,inactive
8,CC(=Cc1ccccc1)C=C1SC(=S)N(CC(=O)O)C1=O,inactive
9,COc1ccc2cccc(CCNC(C)=O)c2c1,inactive
10,CC(C)C(C)C=CC(C)C1CCC2C3=CC=C4CC(O)CCC4(C)C3CCC21C (configuration not stated),inactive
11,O=C(NC1CCOCC1)c1ccc(-c2cc(-c3cn[nH]c3-c3ccccn3)ccn2)cc1,inactive
12,CC(C)C(=O)Oc1ccc(CO)cc1[C@H](CCN(C(C)C)C(C)C)c1ccccc1,inactive
13,O=C1NC(=O)C(c2ccccc2)(c2ccccc2)N1,inactive
14,Cn1c(N2CCCCS2(=O)=O)nc(C(=O)NCc2ccc(F)cc2)c(O)c1=O,inactive
15,CC(C)(C)c1ccc(C(O)CCCN2CCC(C(O)(c3ccccc3)c3ccccc3)CC2)cc1 (configuration not stated),inactive
16,O=C1NCC2(CCN(CCc3ccccc3)CC2)O1,inactive
17,CC(C)(C(=O)NCC(F)(F)C(F)(F)F)C(=O)N[C@@H]1C(=O)Nc2ccccc2-c2ccccc21,18.7 µM (active)
18,O=C(O)c1cc(O)c2c(c1)C(=O)c1cccc(O)c1C2=O,inactive

# Test: qHTS of pediatric cancer cell lines to identify multiple opportunities for drug repurposing: Primary screen for SJ-GBM2 cells (AID 1347091)
# Conditions: SJ-GBM2 viability, CellTiter-Glo luminescence, 48 h; series mostly up to 46 µM
# Method in brief: as §1
row,Compound,Potency
1,Cc1nc(N)sc1-c1ccnc(Nc2ccc(N3CCOCC3)cc2)n1,2.35 µM (active)
2,O=C1c2ccccc2-[n+]2ccc3c([nH]c4ccccc43)c21,0.833 µM (active)
3,C[C@H]1[C@H](NC(=O)C(=NOC(C)(C)C(=O)O)c2csc(N)n2)C(=O)N1S(=O)(=O)O,inactive
4,OC[C@@H](O)[C@H](O)[C@H](O)[C@@H](O)CO,inactive
5,C[N+](C)(C)CCCCCC[N+](C)(C)C,inactive
6,C[N+]1(C)[C@@H]2CC(OC(=O)[C@H](CO)c3ccccc3)C[C@H]1[C@H]1O[C@@H]12 (some centres not stated),inactive
7,CCOC(=O)O[C@]1(C(=O)OCCl)CC[C@@H]2[C@H]3CCC4=CC(=O)C=C[C@]4(C)[C@@H]3[C@@H](O)C[C@@]21C,inactive
8,O=C(O)Cc1cccc2ccccc12,inactive
9,Cc1ccc(C(=O)Nc2cccc(C(F)(F)F)c2)cc1Nc1nc(-c2cccnc2)nc2c1cnn2C,7.43 µM (active)
10,COc1cccc2c1CCCC2CCCN1CCN(C2CCCCC2)CC1 (configuration not stated),18.7 µM (active)
11,NCCS,inactive
12,COc1ccc(-c2coc3cc(O)ccc3c2=O)cc1,inactive
13,CN(C)CCC(c1ccccc1)c1ccccn1 (configuration not stated),inactive
14,COc1cc(O)c2c(c1)C(=O)c1cc(C)cc(O)c1C2=O,inactive
15,O=c1c(-c2ccc(O)cc2)coc2cc(O[C@@H]3O[C@H](CO)[C@H](O)[C@H](O)[C@H]3O)ccc12,inactive
16,C=C1C(=O)[C@@]23C(CC[C@@H]1[C@H]2O)[C@@]12CO[C@]3(O)[C@@H](O)[C@@H]1C(C)(C)CC[C@@H]2O (some centres not stated),8.33 µM (active)
17,CN[C@@H](C)C(=O)N[C@H]1CN(C(=O)CC(C)C)CC[C@H]2CC[C@@H](C(=O)NC(c3ccccc3)c3ccccc3)N2C1=O,0.935 µM (active)
18,O=c1ccn([C@@H]2O[C@H](CO)[C@H](O)[C@H]2O)c(=O)[nH]1,inactive

row,Compound,Potency
1,Cc1[nH]c(C=C2C(=O)Nc3ccc(S(=O)(=O)Cc4c(Cl)cccc4Cl)cc32)c(C)c1C(=O)N1CCC[C@H]1CN1CCCC1,0.0332 µM (active)
2,CC(C)C[C@H](CC(=O)O)C(=O)N[C@@H](Cc1c[nH]c2ccccc12)C(=O)N[C@@H](C)c1ccccc1,3.72 µM (active)
3,NC[C@@H]1O[C@@H](O[C@H]2[C@@H](O)[C@H](O[C@@H]3[C@@H](O)[C@@H](N)C[C@H](N)[C@H]3O[C@H]3O[C@H](CN)[C@@H](O)[C@@H](O)[C@H]3N)O[C@H]2CO)[C@H](N)[C@@H](O)[C@@H]1O,inactive
4,O=C1C[C@@H](c2ccc(O)cc2)Oc2cc(O)cc(O)c21,inactive
5,O=C(O)c1ccccc1C(=O)Nc1ccc(-c2ccccc2)cc1,inactive
6,O=C(O)c1cc(-c2ccccc2)nc2ccccc12,inactive
7,C[C@@H](O)[C@H]1C(=O)N2C(C(=O)O)=C(S[C@@H]3CN[C@H](C(=O)N(C)C)C3)[C@H](C)[C@H]12,inactive
8,CC(=Cc1ccccc1)C=C1SC(=S)N(CC(=O)O)C1=O,inactive
9,COc1ccc2cccc(CCNC(C)=O)c2c1,inactive
10,CC(C)C(C)C=CC(C)C1CCC2C3=CC=C4CC(O)CCC4(C)C3CCC21C (configuration not stated),inactive
11,O=C(NC1CCOCC1)c1ccc(-c2cc(-c3cn[nH]c3-c3ccccn3)ccn2)cc1,inactive
12,CC(C)C(=O)Oc1ccc(CO)cc1[C@H](CCN(C(C)C)C(C)C)c1ccccc1,inactive
13,O=C1NC(=O)C(c2ccccc2)(c2ccccc2)N1,inactive
14,Cn1c(N2CCCCS2(=O)=O)nc(C(=O)NCc2ccc(F)cc2)c(O)c1=O,inactive
15,CC(C)(C)c1ccc(C(O)CCCN2CCC(C(O)(c3ccccc3)c3ccccc3)CC2)cc1 (configuration not stated),inactive
16,O=C1NCC2(CCN(CCc3ccccc3)CC2)O1,inactive
17,CC(C)(C(=O)NCC(F)(F)C(F)(F)F)C(=O)N[C@@H]1C(=O)Nc2ccccc2-c2ccccc21,1.05 µM (active)
18,O=C(O)c1cc(O)c2c(c1)C(=O)c1cccc(O)c1C2=O,inactive
